The panel holds about 83,000 compounds, 20% with a hit somewhere; the sample as a whole holds those more often.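 Treatment: one concentration, 48 hours, 96-well format. Scoring: percent growth, with anything below 10 considered active.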 The source made the active and inactive calls.
Legend:
Test in all cases: NCI-60 one-dose screen, 48 h (100 = growth as untreated, 0 = no growth, -100 = all killed)
Settings in all cases: 10 µM unless noted
T-47D breast = system: T-47D breast
BT-549 breast = system: BT-549 breast
MDA-MB-435 melanoma = system: MDA-MB-435 melanoma
SW-620 colon = system: SW-620 colon
MCF7 breast = system: MCF7 breast
HCT-116 colon = system: HCT-116 colon
HCC-2998 colon = system: HCC-2998 colon
KM12 colon = system: KM12 colon

Measured: growth

O=S(=O)(Nc1cc(F)cc(F)c1)c1ccc(-c2cnc(C3CC3)o2)cc1
active: MDA-MB-435 melanoma -23.6%
inactive: T-47D breast 29.8% | BT-549 breast 36.1% | SW-620 colon 17.2% | MCF7 breast 14.3% | HCT-116 colon 19.1% | HCC-2998 colon 67.3% | KM12 colon 19.2%

Cc1ccc(-c2csc(NC(=O)CSc3nc(N)cc(N)n3)n2)cc1
inactive: T-47D breast 19.6% | BT-549 breast 52.1% | MDA-MB-435 melanoma 63.2% | SW-620 colon 93.6% | MCF7 breast 50.6% | HCT-116 colon 41.8% | HCC-2998 colon 86.8% | KM12 colon 77.5%

Clc1cccc(C2Cc3cnccc3-c3[nH]c4ccncc4c32)c1 (stereo not drawn)
inactive: T-47D breast 34.4% | BT-549 breast 50.1% | MDA-MB-435 melanoma 39.5% | SW-620 colon 44.7% | MCF7 breast 20.4% | HCT-116 colon 32.5% | HCC-2998 colon 76.7% | KM12 colon 44.3%

COCCn1cc(-c2nc(-c3cn(CCOC)c4ncccc34)cs2)c2cc(F)ccc21
inactive: BT-549 breast 51.7% | MDA-MB-435 melanoma 59.1% | SW-620 colon 90.7% | HCT-116 colon 61.8% | HCC-2998 colon 42.1% | KM12 colon 10.6%
active: T-47D breast -11.9% | MCF7 breast 7.84%

COc1cc(/C=C/C(=O)c2cccc(-n3cc(-c4ccc(Cl)cc4)[nH]c3=O)c2)ccc1O
inactive: T-47D breast 62.2% | BT-549 breast 26.3% | MDA-MB-435 melanoma 21.4% | SW-620 colon 16% | HCT-116 colon 21.5% | HCC-2998 colon 66.8%
active: MCF7 breast 9.8% | KM12 colon 6.79%

COc1ccc(NC(=O)c2ccc(Nc3ncnc4c3cnn4-c3cccc(F)c3)cc2)cc1
inactive: T-47D breast 96.1% | BT-549 breast 104% | MDA-MB-435 melanoma 102% | SW-620 colon 103% | MCF7 breast 96.5% | HCT-116 colon 103% | HCC-2998 colon 107% | KM12 colon 100%

Nc1nc(N(Cc2ccccc2)c2ccccc2)c2cn[nH]c2n1
inactive: T-47D breast 44.4% | BT-549 breast 68.2% | SW-620 colon 25% | MCF7 breast 43.8% | HCT-116 colon 40.9% | HCC-2998 colon 71.2% | KM12 colon 35.1%
active: MDA-MB-435 melanoma 9.3%

CC(=O)c1ccc(-n2cc(CN3CCN(c4cc5c(cc4F)c(=O)c(C(=O)O)cn5C4CC4)CC3)nn2)cc1
inactive: T-47D breast 96.4% | BT-549 breast 102% | MDA-MB-435 melanoma 96.3% | SW-620 colon 90% | MCF7 breast 72.9% | HCC-2998 colon 86% | KM12 colon 84.9%
active: HCT-116 colon -9.74%

COc1cc(/C=N/NC(=O)c2ccc(-n3cc(-c4ccccc4)nn3)cc2)cc(OC)c1OC
inactive: T-47D breast 59.8% | BT-549 breast 53.8% | MDA-MB-435 melanoma 33.1% | SW-620 colon 64.8% | MCF7 breast 14.1% | HCT-116 colon 89.5% | HCC-2998 colon 84.3% | KM12 colon 53.1%

CSc1ccc2c3c(n(CCCn4ccnc4)c(=O)c2c1)-c1ccccc1C3=O
inactive: T-47D breast 15.9% | BT-549 breast 63.4% | MDA-MB-435 melanoma 64.6% | SW-620 colon 31.5% | HCT-116 colon 10.6% | HCC-2998 colon 75.9% | KM12 colon 45.4%
active: MCF7 breast 9.87%

CC1(C)N=C(N)N=C(N)N1c1ccc(S(=O)(=O)Nc2nccs2)cc1
inactive: T-47D breast 95.6% | BT-549 breast 94.1% | MDA-MB-435 melanoma 102% | SW-620 colon 98.2% | MCF7 breast 103% | HCT-116 colon 100% | HCC-2998 colon 113% | KM12 colon 101%

C#CCOc1cccc(Nc2ncnc3cc(NC(=O)CCl)ccc23)c1
active: T-47D breast -48.9% | BT-549 breast -55.4% | MDA-MB-435 melanoma -75.2% | SW-620 colon -49.7% | MCF7 breast -15.9% | HCT-116 colon -61.1% | HCC-2998 colon -67.2% | KM12 colon -69.5%

CC1SC(c2ccccc2O)N(NC(=O)CCC(=O)c2nc3ncccc3[nH]2)C1=O (stereo not drawn)
inactive: T-47D breast 93.6% | BT-549 breast 122% | MDA-MB-435 melanoma 102% | SW-620 colon 92.6% | MCF7 breast 98.7% | HCT-116 colon 91.2% | HCC-2998 colon 92.9% | KM12 colon 95.2%

Cc1nc2sc(C(=O)Nc3ccccn3)c(N)c2cc1C(C)O (stereo not drawn)
inactive: T-47D breast 73.1% | BT-549 breast 85.1% | SW-620 colon 48.8% | MCF7 breast 29.6% | HCT-116 colon 48.1% | HCC-2998 colon 74.8% | KM12 colon 37.5%
active: MDA-MB-435 melanoma -31.6%

COc1cc(Cc2cc(-c3ccccc3)nn(Cc3ccccc3)c2=O)cc(OC)c1OC
active: T-47D breast 6.19%
inactive: BT-549 breast 53.8% | MDA-MB-435 melanoma 44.9% | SW-620 colon 50.1% | MCF7 breast 24.5% | HCT-116 colon 23.3% | HCC-2998 colon 64.2% | KM12 colon 32.9%

CCN(CC)c1ccc(-c2cc(-c3cc(OC)c(OC)c(OC)c3)nc(N3CCC(O)CC3)c2C#N)cc1
active: T-47D breast 2.08% | BT-549 breast -1.42% | MDA-MB-435 melanoma -40.8% | SW-620 colon 9.95% | MCF7 breast -33.3% | HCT-116 colon -51% | HCC-2998 colon -10.5% | KM12 colon -26.8%

N#Cc1ccc(/C=C/c2cn(-c3ccccc3)nc2-c2cccc([N+](=O)[O-])c2)cc1
inactive: T-47D breast 75% | BT-549 breast 40.5% | MDA-MB-435 melanoma 61.2% | SW-620 colon 57.1% | MCF7 breast 58.7% | HCT-116 colon 30.1% | HCC-2998 colon 82% | KM12 colon 65.7%

O=C1O[C@@H](c2ccccc2Cl)[C@@H]2c3cc4c(cc3CCN12)OCO4
inactive: T-47D breast 69.9% | BT-549 breast 101% | MDA-MB-435 melanoma 105% | SW-620 colon 97.2% | MCF7 breast 103% | HCT-116 colon 94.9% | HCC-2998 colon 106% | KM12 colon 97.8%

COc1ccc(C/C(C)=C(\c2ccc(Cl)cc2)c2ccc(OCCN3CCCC3)cc2)cc1
inactive: T-47D breast 56.6% | BT-549 breast 85.5% | MDA-MB-435 melanoma 89.4% | SW-620 colon 75.2% | MCF7 breast 35.7% | HCT-116 colon 78.9% | HCC-2998 colon 75.6% | KM12 colon 72.1%

CC(O)Cc1c[nH]c(=O)[nH]c1=O (stereo not drawn)
active: T-47D breast -19.1%
inactive: BT-549 breast 105% | MDA-MB-435 melanoma 103% | SW-620 colon 94.9% | MCF7 breast 88.9% | HCT-116 colon 97.2% | HCC-2998 colon 119% | KM12 colon 95.6%

C[C@@H]1NC(=O)[C@H](Cc2ccccc2)N(Cc2cccnc2)C1=O
inactive: T-47D breast 94.6% | BT-549 breast 73.2% | MDA-MB-435 melanoma 104% | SW-620 colon 97.2% | MCF7 breast 91.5% | HCT-116 colon 71% | HCC-2998 colon 106% | KM12 colon 103%

Cc1ccc2c(c1)=C/C(=C\c1cc(-c3ccccc3)[nH]c1O)C(=O)N=2
active: MDA-MB-435 melanoma -1.51%
inactive: T-47D breast 40.2% | BT-549 breast 29.9% | SW-620 colon 32.8% | MCF7 breast 21.5% | HCT-116 colon 17.6% | HCC-2998 colon 56.6% | KM12 colon 28.3%

Cn1cc(-c2nonc2-c2c[nH]c3ccccc23)c2cc(Br)ccc21
active: MDA-MB-435 melanoma 2.49%
inactive: T-47D breast 14.5% | BT-549 breast 47.1% | SW-620 colon 23.9% | MCF7 breast 19.6% | HCT-116 colon 25.6% | HCC-2998 colon 43.4% | KM12 colon 17.7%

C=CCn1cc(-c2nc3ccccc3s2)c2cc(-c3ccc4c5c(cccc35)C(=O)N(CCO)C4=O)ccc21
inactive: T-47D breast 78.1% | BT-549 breast 99.4% | MDA-MB-435 melanoma 109% | SW-620 colon 98.9% | MCF7 breast 80.2% | HCT-116 colon 96.7% | HCC-2998 colon 101% | KM12 colon 105%

Oc1ccc(-c2nc3ccc4[nH]ncc4c3c3c2CCCC3)c(F)c1
inactive: T-47D breast 33% | BT-549 breast 13.9% | MCF7 breast 26.8% | HCC-2998 colon 41.4% | KM12 colon 20%
active: MDA-MB-435 melanoma -23.3% | SW-620 colon 8.41% | HCT-116 colon 4.73%

O=C1/C(=C/c2cccc(Br)c2)COc2ccc(O)cc21
inactive: T-47D breast 19.6% | BT-549 breast 47.7% | MDA-MB-435 melanoma 25.1% | HCC-2998 colon 86.2% | KM12 colon 28%
active: SW-620 colon -21.2% | MCF7 breast 6.98% | HCT-116 colon 6.67%

From PubChem BioAssay (NCI)
